Measurements taken from PubChem BioAssay (Tox21).
Results filed as inconclusive are left out. The source made the active and inactive calls. Unless noted, the call rests on the fitted dose curve; in most records, active means well fitted curve in the direction sought with a large enough effect in the repeat runs; inconclusive means weak or mixed curves; inactive means no such curve, though single readings can be large; an effect the other way counts as inactive or inconclusive.

Experiments:
[1] = qHTS assay to identify small molecule agonists of the peroxisome proliferator-activated receptor delta (PPARd) signaling pathway - cell viability counter screen (AID 743211); further: nearly all actives have a fitted effect of over 55% in size; further: potency means the concentration at half of the fitted maximal effect
Procedure, shortened: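 Viability was measured as CellTiter-Glo luminescence (30 min, room temperature) in the same wells as the beta-lactamase readout. GeneBLAzer PPARd UAS-bla HEK293H cells received compound after 5 h plating and were incubated 17 h at 37 C.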

[2] = qHTS assay to identify small molecule antagonists of the peroxisome proliferator-activated receptor delta (PPARd) signaling pathway - cell viability counter screen (AID 743213); further: nearly all actives have a fitted effect of over 50% in size; further: potency means the concentration at half of the fitted maximal effect
Procedure, shortened: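 PPARd-bla HEK293H cells (3000/well) got compound plus 300 nM L165041 agonist for 17 h at 37 C. Viability in the same wells came from CellTiter-Glo luminescence after 30 min at room temperature.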

[3] = qHTS assay to identify small molecule agonists of the farnesoid-X-receptor (FXR) signaling pathway - cell viability counter screen (AID 743218); further: nearly all actives have a fitted effect of over 45% in size; further: potency means the concentration at half of the fitted maximal effect
Procedure, shortened: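 Cells were seeded, left 5 h at 37 C and 5% CO2, then dosed with compound in DMSO for 16 h. After the beta-lactamase FRET read, CellTiter-Glo was added and luminescence measured 30 min later.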

[4] = qHTS assay to identify small molecule antagonists of the farnesoid-X-receptor (FXR) signaling pathway - cell viability counter screen (AID 743221; active means well fitted cell-killing curve with a large enough effect in the repeat runs, not every such curve was filed as active; further: nearly all actives have a fitted effect of over 50% in size; further: potency means the concentration at half of the fitted maximal effect)
Procedure, shortened: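 Cytotoxicity counter screen run in the FXR-bla reporter wells: HEK 293T cells exposed to compound with 50 uM (final) chenodeoxycholic acid for 16 h, 37 C, then viability measured by CellTiter-Glo luminescence after 30 min, room temperature.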

[5] = biological target: Vitamin D3 receptor (Homo sapiens) (UniProt P11473); assay: qHTS assay to identify small molecule agonists of the vitamin D receptor (VDR) signaling pathway (AID 743222; calls by dose curve; further: on the % scale 0 is the no-effect control and ±100 the full control effect)
Vitamin D3 receptor (Homo sapiens), sequence (P11473 whole entry, looked up): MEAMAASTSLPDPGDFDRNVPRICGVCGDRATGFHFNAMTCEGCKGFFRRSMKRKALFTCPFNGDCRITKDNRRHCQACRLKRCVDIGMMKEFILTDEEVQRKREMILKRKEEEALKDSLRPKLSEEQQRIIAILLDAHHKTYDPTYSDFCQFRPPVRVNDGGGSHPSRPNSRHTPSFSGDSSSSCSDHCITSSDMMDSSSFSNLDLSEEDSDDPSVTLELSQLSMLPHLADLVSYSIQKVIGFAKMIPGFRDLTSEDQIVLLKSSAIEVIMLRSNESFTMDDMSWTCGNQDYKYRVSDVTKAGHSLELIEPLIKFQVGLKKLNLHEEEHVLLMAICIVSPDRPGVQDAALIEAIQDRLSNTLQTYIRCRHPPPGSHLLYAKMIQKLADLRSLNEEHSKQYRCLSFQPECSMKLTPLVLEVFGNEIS
Procedure, shortened: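 Cells carrying a VDR-driven beta-lactamase reporter are seeded at 2,000 per well and rested 4 h. Compounds in DMSO are added for 16 h at 37C, and FRET substrate fluorescence is measured after 2 h at room temperature.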

[6] = qHTS assay to identify small molecule agonists of the vitamin D receptor (VDR) signaling pathway - cell viability counter screen (AID 743224); further: nearly all actives have a fitted effect of over 50% in size; further: potency means the concentration at half of the fitted maximal effect
Procedure, shortened: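 Cells: VDR-bla, 2,000/well, settled 4 h. Treatment: compounds in DMSO, 16 h, 37C/5% CO2. Readout: CellTiter-Glo luminescence after 30 min RT.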

[7] = qHTS assay to identify small molecule antagonists of the vitamin D receptor (VDR) signaling pathway - cell viability counter screen (AID 743225); further: nearly all actives have a fitted effect of over 50% in size; further: potency means the concentration at half of the fitted maximal effect
Procedure, shortened: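 Cytotoxicity counter screen read by CellTiter-Glo luminescence (30 min, room temperature) in the same wells as the VDR-bla antagonist readout. HEK 293T VDR-UAS-bla cells had 16 h at 37C with compound and 3 nM (final) 1-alpha,25-dihydroxyvitamin D3, then 2 h with FRET substrate.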

[8] = qHTS assay to identify small molecule agonists of the NFkB signaling pathway - cell viability counter screen (AID 1159515; calls by dose curve; further: nearly all actives have a fitted effect of over 55% in size; further: potency means the concentration at half of the fitted maximal effect)
Procedure, shortened: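 Cells are seeded (2,000 NFkB-bla ME-180 per well), rested overnight, and dosed with DMSO-dissolved compounds for 5 hr at 37 C. Viability is then read by CellTiter-Glo luminescence after 30 min at room temperature.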

[9] = qHTS assay to identify small molecule antagonists of the retinoid-related orphan receptor gamma (ROR-gamma) signaling pathway - cell viability counter screen (AID 1159520); further: nearly all actives have a fitted effect of over 50% in size; further: potency means the concentration at half of the fitted maximal effect
Procedure, shortened: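 Tet-on ROR gamma CHO cells (1,000/well) were plated 4 hr, given compounds in DMSO for 2 hr at 37 C, then induced with 1 uM final doxycycline for 16 hr. Viability was read as ATP by CellTiter-Glo luminescence after 30 min.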

[10] = qHTS assay to identify small molecule agonists of the AP-1 signaling pathway - cell viability counter screen (AID 1159525; calls by dose curve; further: nearly all actives have a fitted effect of over 55% in size; further: potency means the concentration at half of the fitted maximal effect)
Procedure, shortened: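 Each titration point was normalised to DMSO and tetra n-octyl ammonium bromide controls. The read was Cell Titer Glo luminescence after 30 min at RT, following 5 h compound exposure of ME-180 AP-1-bla cells at 37 °C.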

[11] = qHTS assay to identify small molecule agonists of the AP-1 signaling pathway (AID 1159526; calls by dose curve; further: on the % scale 0 is the no-effect control and ±100 the full control effect)
[12] = biological target: Retinoic acid receptor RXR-alpha (Homo sapiens) (UniProt P19793); assay: qHTS assay to identify small molecule agonists of the RXR signaling pathway (AID 1159527; calls by dose curve; further: on the % scale 0 is the no-effect control and ±100 the full control effect; nearly all actives have a fitted effect of over 35% in size)
Retinoic acid receptor RXR-alpha (Homo sapiens), sequence (P19793 whole entry, looked up): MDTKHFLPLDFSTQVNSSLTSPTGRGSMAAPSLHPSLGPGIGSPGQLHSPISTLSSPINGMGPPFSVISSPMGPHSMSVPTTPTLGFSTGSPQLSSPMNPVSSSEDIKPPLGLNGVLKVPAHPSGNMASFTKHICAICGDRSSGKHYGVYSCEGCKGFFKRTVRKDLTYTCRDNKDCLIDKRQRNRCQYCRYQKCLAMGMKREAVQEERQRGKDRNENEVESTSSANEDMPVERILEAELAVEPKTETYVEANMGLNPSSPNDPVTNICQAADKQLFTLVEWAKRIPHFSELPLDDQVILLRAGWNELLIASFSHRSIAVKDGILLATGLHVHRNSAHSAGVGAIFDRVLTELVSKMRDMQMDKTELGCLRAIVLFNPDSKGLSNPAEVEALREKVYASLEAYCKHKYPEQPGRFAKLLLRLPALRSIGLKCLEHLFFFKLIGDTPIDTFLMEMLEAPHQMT
Procedure, shortened: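 Agonist-mode beta-lactamase reporter assay: HEK 293T RXR-alpha-UAS-bla cells treated 16 hr at 37 C with compounds, 9-cis retinoic acid as positive control. LiveBLAzer FRET substrate, 405 nm excitation, 460/530 nm emission.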

[13] = biological target: Bile acid receptor (Homo sapiens) (UniProt Q96RI1); assay: qHTS assay to identify small molecule agonists of the farnesoid-X-receptor (FXR) signaling pathway (AID 743220; active means well fitted activation curve with a large enough effect in the signal ratio in the repeat runs, not every such curve was filed as active; the % refers to the signal ratio; further: on the % scale 0 is the no-effect control and ±100 the full control effect)
Bile acid receptor (Homo sapiens), sequence (Q96RI1 whole entry, looked up): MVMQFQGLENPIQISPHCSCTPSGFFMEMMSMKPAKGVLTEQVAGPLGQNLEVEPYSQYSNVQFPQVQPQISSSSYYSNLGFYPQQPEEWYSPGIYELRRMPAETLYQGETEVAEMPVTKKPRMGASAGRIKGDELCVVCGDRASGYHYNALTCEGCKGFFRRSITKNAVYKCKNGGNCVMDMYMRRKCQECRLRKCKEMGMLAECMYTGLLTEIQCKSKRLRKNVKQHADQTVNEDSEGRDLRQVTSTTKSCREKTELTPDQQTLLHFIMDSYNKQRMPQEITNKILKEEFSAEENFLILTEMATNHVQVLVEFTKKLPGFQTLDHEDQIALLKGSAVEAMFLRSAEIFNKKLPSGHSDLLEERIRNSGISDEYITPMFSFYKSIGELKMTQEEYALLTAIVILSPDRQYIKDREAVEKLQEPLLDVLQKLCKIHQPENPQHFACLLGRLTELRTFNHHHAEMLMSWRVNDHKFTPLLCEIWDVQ
Procedure, shortened: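 FXR-UAS-bla HEK 293T cells carrying a UAS-driven beta-lactamase reporter were plated for 5 h at 37C/5% CO2, then exposed to DMSO-dissolved Tox21 10K compounds for 16 h at 37C. A LiveBLAzer B/G FRET substrate was loaded for 2 h at room temperature before fluorescence reading.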

[14] = biological target: Vitamin D3 receptor (Homo sapiens) (UniProt P11473); assay: qHTS assay to identify small molecule antagonists of the vitamin D receptor (VDR) signaling pathway (AID 743223; active means well fitted inhibition curve with a large enough effect in the signal ratio in the repeat runs, not every such curve was filed as active; the % refers to the signal ratio; further: on the % scale 0 is the no-effect control and ±100 the full control effect)
Procedure, shortened: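 Antagonist mode: compound added to VDR-bla cells alongside agonist 1alpha,25-dihydroxyvitamin D3 (3 nM final), incubation 16 h at 37C. Read-out is LiveBLAzer FRET fluorescence, 2 h at room temperature.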

[15] = biological target: Nuclear receptor ROR-gamma (Homo sapiens) (UniProt P51449); assay: qHTS assay to identify small molecule antagonists of the retinoid-related orphan receptor gamma (ROR-gamma) signaling pathway (AID 1159521)
Procedure, shortened: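 Antagonist read-out: drop in luminescence (ONE-Glo) from an RORE-LUC reporter in CHO cells with doxycycline-inducible ROR-gamma; 2 hr compound pretreatment, 1 uM doxycycline, 16 hr incubation at 37 C.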

[16] = biological target: Bile acid receptor (Homo sapiens) (UniProt Q96RI1); assay: qHTS assay to identify small molecule antagonists of the farnesoid-X-receptor (FXR) signaling pathway (AID 743217; active means well fitted inhibition curve with a large enough effect in the signal ratio in the repeat runs, not every such curve was filed as active; the % refers to the signal ratio; further: on the % scale 0 is the no-effect control and ±100 the full control effect)
Procedure, shortened: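 Cells carrying a UAS-driven beta-lactamase reporter (GeneBLAzer FXR-UAS-bla HEK 293T) were plated and rested 5 h at 37 °C. Compounds in DMSO were added alongside chenodeoxycholic acid agonist at 50 uM final and left 16 h at 37 °C before FRET substrate readout.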

[17] = biological target: Peroxisome proliferator-activated receptor delta (Homo sapiens) (UniProt Q03181); assay: qHTS assay to identify small molecule agonists of the peroxisome proliferator-activated receptor delta (PPARd) signaling pathway (AID 743212; calls by dose curve; further: potency means the concentration at half of the fitted maximal effect)
Peroxisome proliferator-activated receptor delta (Homo sapiens), sequence (Q03181 whole entry, looked up): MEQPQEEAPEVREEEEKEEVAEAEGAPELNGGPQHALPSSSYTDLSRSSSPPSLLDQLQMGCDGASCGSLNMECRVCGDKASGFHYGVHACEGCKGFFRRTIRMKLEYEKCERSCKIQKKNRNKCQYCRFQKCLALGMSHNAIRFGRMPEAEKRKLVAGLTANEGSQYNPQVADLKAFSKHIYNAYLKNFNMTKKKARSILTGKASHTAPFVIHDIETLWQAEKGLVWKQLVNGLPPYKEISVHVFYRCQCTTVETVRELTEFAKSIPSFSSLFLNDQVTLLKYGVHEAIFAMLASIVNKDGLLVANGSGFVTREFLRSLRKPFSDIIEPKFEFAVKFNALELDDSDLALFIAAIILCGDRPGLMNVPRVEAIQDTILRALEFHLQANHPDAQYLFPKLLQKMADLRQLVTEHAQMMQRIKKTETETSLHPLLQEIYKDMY
Procedure, shortened: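 Cells expressing a UAS-driven beta-lactamase reporter (PPARd-bla HEK293H) were given test compounds after a 5 h settle and kept at 37 C. Reporter activity was then measured as FRET fluorescence using LiveBLAzer B/G substrate.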

[18] = biological target: Peroxisome proliferator-activated receptor delta (Homo sapiens) (UniProt Q03181); assay: qHTS assay to identify small molecule antagonists of the peroxisome proliferator-activated receptor delta (PPARd) signaling pathway (AID 743215; active means well fitted inhibition curve with a large enough effect in the signal ratio in the repeat runs, not every such curve was filed as active; the % refers to the signal ratio)
Procedure, shortened: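 Cells: HEK293H with a UAS-driven beta-lactamase reporter responsive to PPARd. Compounds were co-added with L165041 (300 nM, final) and incubated 17 h at 37 C before a 2 h room-temperature FRET substrate step and fluorescence reading.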

O=[N+]([O-])c1ccccc1Nc1ccccc1
inactive: Potency [1] | Potency [2] | Potency [3] | Potency [4] | Potency [5] | Potency [6] | Potency [7] | Potency [8] | Potency [9] | Potency [10] | Potency [11] | Potency [12]

O=C(Nc1ccc(Oc2ccc(Cl)cc2)c(Cl)c1)c1cc(I)cc(I)c1O
inactive: Potency [13] | Potency [5] | Potency [14] | Potency [8] | Potency [10]
active: Potency [6] 18.8 µM | Potency [15] 23.7 µM

COc1ccc(CN2CCN(C(c3ccc(F)cc3)c3ccc(F)cc3)CC2)c(OC)c1OC
inactive: Potency [5]
active: Potency [1] 29.8 µM | Potency [2] 23.7 µM | Potency [3] 21.1 µM | Potency [4] 29.8 µM | Potency [6] 29.8 µM | Potency [7] 16.9 µM | Potency [8] 15.1 µM | Potency [15] 23.7 µM

CSc1ccc2c(c1)C(N1CCN(C)CC1)Cc1ccccc1S2 (configuration not stated)
active: Potency [3] 26.6 µM | Potency [6] 23.7 µM | Potency [8] 23.9 µM
inactive: Potency [16] | Potency [13] | Potency [9] | Potency [10]

Nc1cc(C(F)(F)F)ccc1S
inactive: Potency [3] | Potency [4] | Potency [5] | Potency [7] | Potency [8] | Potency [10]
active: Potency [15] 26.6 µM

CCOc1nc2cccc(C(=O)OC(C)OC(=O)OC3CCCCC3)c2n1Cc1ccc(-c2ccccc2-c2nn[nH]n2)cc1 (configuration not stated)
active: Potency [1] 17.4 µM | Potency [3] 15.5 µM | Potency [6] 27.5 µM | Potency [7] 19.5 µM | Potency [8] 43.6 µM | Potency [9] 24.3 µM | Potency [10] 27.5 µM
inactive: Potency [13]

O=C(OC[C@H]1O[C@@H](OC(=O)c2cc(O)c(O)c(OC(=O)c3cc(O)c(O)c(O)c3)c2)[C@H](OC(=O)c2cc(O)c(O)c(OC(=O)c3cc(O)c(O)c(O)c3)c2)[C@@H](OC(=O)c2cc(O)c(O)c(OC(=O)c3cc(O)c(O)c(O)c3)c2)[C@@H]1OC(=O)c1cc(O)c(O)c(OC(=O)c2cc(O)c(O)c(O)c2)c1)c1cc(O)c(O)c(OC(=O)c2cc(O)c(O)c(O)c2)c1
inactive: Potency [3] | Potency [5] | Potency [8] | activity, negative = cytotoxicity [9] -4.77% [at 19 µM] | viability change, negative = cytotoxic [10] 1.96% [at 15.8 µM]

O=C(c1ccc(F)cc1)C1CCN(CCn2c(=O)[nH]c3ccccc3c2=O)CC1
inactive: Potency [17] | Potency [2] | Potency [18] | Potency [3] | Potency [4] | Potency [8] | Potency [9] | Potency [10] | Potency [11]

CCCCCCCCCCCCCCCC(=O)OC[C@H](O)[C@H]1OC(=O)C(O)=C1O
inactive: Potency [2] | Potency [18] | Potency [4] | Potency [5] | Potency [14] | Potency [7] | Potency [8] | Potency [9]
active: Potency [1] 49 µM | Potency [17] 49 µM | Potency [3] 38.9 µM | Potency [6] 34.7 µM

O=C(Oc1cccc2cccnc12)c1ccccc1
inactive: Potency [17] | Potency [14] | Potency [9] | Potency [10]
active: Potency [1] 3.35 µM | Potency [3] 9.44 µM | Potency [4] 8.41 µM | Potency [8] 2.39 µM

O=C1Cc2cc(CCN3CCN(c4nsc5ccccc45)CC3)c(Cl)cc2N1
inactive: Potency [9]
active: Potency [1] 29.8 µM | Potency [2] 26.6 µM | Potency [7] 23.9 µM | Potency [8] 23.9 µM

Nc1nc2ccccc2n1Cc1ccc(F)cc1
inactive: Potency [17] | Potency [2] | Potency [3] | Potency [5] | Potency [6] | Potency [8] | Potency [10]
active: Potency [15] 10.6 µM

O=C(Nc1cccc([N+](=O)[O-])c1)c1cc2ccccc2cc1O
active: Potency [15] 4.33 µM
inactive: Potency [17] | Potency [3] | Potency [5] | Potency [8] | Potency [10]

C/C(=C(/OCCOc1ccc(Cl)cc1)c1ccc(Cl)cc1Cl)n1ccnc1
inactive: Potency [17] | Potency [2] | Potency [3] | Potency [4] | Potency [5] | Potency [7] | Potency [8] | Potency [9] | Potency [10] | Potency [12]

O=CC=C(c1ccccc1)c1ccccc1
inactive: Potency [17] | Potency [8] | Potency [10]
active: Potency [15] 61.6 µM

CCOC(=O)/C=C(C)/C=C/C=C(C)/C=C/c1c(C)cc(OC)c(C)c1C
inactive: Potency [1] | Potency [2] | Potency [3] | Potency [4] | Potency [6] | Potency [7] | Potency [8] | Potency [9] | Potency [10] | Potency [11]
